Data on twelve molecules can be found in PubChem BioAssay (NCATS).

Each structure is given as a SMILES string. Inconclusive results are not listed. The source made the active and inactive calls. Unless noted, the call rests on the fitted dose curve; in most records, active means well fitted curve in the direction sought with a large enough effect; inconclusive means small, poorly fitted or top-dose-only effect, or another doubt; inactive means no such curve, though single readings can be large; an effect the other way counts as inactive or inconclusive.

Assay [1] can be described thus: qHTS for Activators of Parkin Expression: LOPAC Validation Assay (NLuc Reporter) (AID 720572;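 further: 0% = DMSO and 100% = positive control compound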). The gist of the method: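 Cells harboring the Parkin-promoter coincidence reporter were treated for 24 h at seven concentrations. NLuc output was measured sequentially after the FLuc channel and scaled between DMSO and positive control values.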
A general note: Quantitative high-throughput screening tests each substance at several concentrations.

The nature of assay [2]: qHTS for Activators of Parkin Expression: LOPAC Validation Assay (FLuc Reporter) (AID 720573; further: potency means the concentration at half of the fitted maximal effect). Put shortly: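 Neuronal cell line stably expressing FLuc/NLuc coincidence reporter under the Parkin promoter, 1,500 cells/well, dosed 24 h after seeding in 7-point series for 24 h at 37 C. FLuc luminescence read; normalized to DMSO and positive control (100%).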
The target of assay [3] is T1, Hexokinase-4 (Homo sapiens) + Glucokinase regulatory protein (Homo sapiens) (UniProt P35557+Q14397). Put plainly: qHTS assay for inhibitors of recombinant human GCK-GKRP interaction: Diaphorase-coupled assay (AID 743205). The gist of the method:
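Compounds pre-incubated 20 min with substrate, then 10 nM GST-GCK with 10 nM FLAG-GKRP added. GCK activity coupled via G6PDH and diaphorase to resorufin (5 mM glucose, 0.4 mM ATP, 0.15 mM NADP+, pH 7.6), read kinetically over 30 minutes at Ex 525/Em 590 nm.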

Assay [4] concerns the target T1, Hexokinase-4 (Homo sapiens) + Glucokinase regulatory protein (Homo sapiens). Put plainly: qHTS assay for inhibitors of recombinant human GCK-GKRP interaction: ADP-Glo assay (AID 743206).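 Further: plate controls were DMSO plus enzyme for no effect and no enzyme for full effect.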 Put shortly:
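Pin-transferred compounds meet a 15 nM GST-GCK/15 nM FLAG-GKRP/2 uM S6P mix (dispense concentrations). ATP is then added to 0.4 mM final with 5 mM glucose, and the reaction runs 60 min at room temperature. ADP is quantified luminescently.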

Assay [5] shares this target. The experiment in a line: qHTS assay for inhibitors of recombinant human GCK-GKRP interaction: HTRF assay (AID 743207).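 Further: 0% = DMSO with GCK present and -100% = DMSO wells lacking GCK.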 The gist of the method:
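HTRF binding of 5 nM GST-GCK and 5 nM FLAG-GKRP with 2 uM S6P in pH 7.1 Hepes buffer (MgCl2, KCl, DTT, Tween 20, BSA). Anti-FLAG XL665 and anti-GST donor added, 60 min at room temperature; 665/615 nm read, normalized to with- and without-GCK controls.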

Assay [6] is described as follows: qHTS assay for measurement of the activity of small molecule inhibitors on Zika virus induced Caspase-3 activity in human astrocytoma cells (AID 1224859).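 Further: plate controls were ZIKV-infected untreated cells for no effect and uninfected cells for full effect.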 The gist of the method:
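Luminescent caspase-3/7 read-out (30 min reagent, room temperature) in human SNB-19 cells infected 6 h with ZIKV (2 FFU/cell) after 1 h compound pre-incubation; Data were normalised to uninfected and infected wells.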

Assay [7] can be described thus: qHTS Assay for Identifying Gametocytocidal Compounds (AID 743244). Further: potency means the concentration at half of the fitted maximal effect.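 On max response: on the % scale 0 is the no-effect control and ±100 the full control effect; actives lower the fluorescent signal which means gametocytes are killed.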 Conditions: P. falciparum 3D7 stage III-V gametocytes, alamarBlue, 72 h; max response: stronger effect = lower value. Put shortly: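 Viability read-out was resazurin reduction (alamarBlue, 24 h) measured at Ex 525/Em 598 nm. Beforehand, late-stage (III-V) 3D7 P. falciparum gametocytes at 20,000 cells/well were incubated with compound 72 h at 37C under 5% CO2.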

Assay [8] can be described thus: qHTS profiling for inhibitors of Plasmodium falciparum (3D7) proliferation (AID 743322; call rule not given here;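 further: infected erythrocytes exposed to compound for 72 h before lysis; 100% = DMSO vehicle wells and 0% = 0.29 µM artemisinin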). Conditions: P. falciparum 3D7 proliferation; at 28.7 µM (top of the series) unless noted. Put shortly:
(§1)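 Parasite DNA was quantified by SYBR Green I fluorescence (ex 485, em 535 nm) after overnight lysis in saponin/Triton buffer at room temperature. Cultures at 0.3% parasitemia and 2.5% hematocrit were first exposed to compound for 72 h at 37 C; signals were normalised to artemisinin (0.29 uM) and vehicle wells.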

A short description of assay [9]: qHTS profiling for inhibitors of Plasmodium falciparum (DD2) proliferation (AID 743323; call rule not given here). As to conditions: lower = more inhibition; at 28.7 µM (top of the series) unless noted. Put shortly:
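Parasite proliferation measured via DNA-dye fluorescence, as uninfected erythrocytes lack DNA. Cultures at 0.3% parasitemia and 2.5% hematocrit incubated 72 h with compound; signal scaled between vehicle and 0.29 uM artemisinin wells.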

Assay [10] in a line: qHTS profiling for inhibitors of Plasmodium falciparum (HB3) proliferation (AID 743324).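 Further: 100% = DMSO vehicle wells and 0% = artemisinin-treated control wells.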 As to conditions: Plasmodium falciparum HB3 blood-stage proliferation; at 28.7 µM (top of the series) unless noted. Put shortly:
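SYBR Green fluorescence (485 ex/535 em) of lysed cultures, incubated overnight at room temperature in the dark, quantifies parasite DNA. Infected erythrocytes at 0.3% parasitemia and 2.5% hematocrit were exposed 72 h; values normalized to DMSO and 0.29 uM artemisinin controls.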

A short description of assay [11]: qHTS profiling of the MIPE4 collection as inhibitors of Plasmodium falciparum (3D7) proliferation (AID 743344; call rule not given here;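 further: scaled between DMSO vehicle wells and 0.29 µM artemisinin as full inhibition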). As to conditions: P. falciparum 3D7 in erythrocytes, SYBR Green DNA fluorescence, 72 h; at 28.5 µM (top of the series). The gist of the method:
as §1

Assay [12] in a line: qHTS profiling of the MIPE4 collection as inhibitors of Plasmodium falciparum (DD2) proliferation (AID 743345; call rule not given here). Conditions: P. falciparum Dd2 in erythrocytes, SYBR Green DNA, 72 h; at 28.5 µM (top of the series). Put shortly: as §1
Assay [13] in a line: qHTS profiling of the MIPE4 collection as inhibitors of Plasmodium falciparum (DD2) proliferation (Rep 2) (AID 743346; call rule not given here). Conditions: P. falciparum Dd2 in erythrocytes, SYBR Green DNA, 72 h; at 28.5 µM (top of the series). The gist of the method: as §1
Assay [14] can be described thus: qHTS profiling of the MIPE4 collection as inhibitors of Plasmodium falciparum (HB3) proliferation (AID 743347; call rule not given here;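 further: plate controls were DMSO vehicle wells for no effect and artemisinin wells for full effect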). As to conditions: P. falciparum HB3 in erythrocytes, SYBR Green DNA, 72 h; at 28.5 µM (top of the series). Put shortly: as §1

T1 sequence (P35557 whole entry, looked up): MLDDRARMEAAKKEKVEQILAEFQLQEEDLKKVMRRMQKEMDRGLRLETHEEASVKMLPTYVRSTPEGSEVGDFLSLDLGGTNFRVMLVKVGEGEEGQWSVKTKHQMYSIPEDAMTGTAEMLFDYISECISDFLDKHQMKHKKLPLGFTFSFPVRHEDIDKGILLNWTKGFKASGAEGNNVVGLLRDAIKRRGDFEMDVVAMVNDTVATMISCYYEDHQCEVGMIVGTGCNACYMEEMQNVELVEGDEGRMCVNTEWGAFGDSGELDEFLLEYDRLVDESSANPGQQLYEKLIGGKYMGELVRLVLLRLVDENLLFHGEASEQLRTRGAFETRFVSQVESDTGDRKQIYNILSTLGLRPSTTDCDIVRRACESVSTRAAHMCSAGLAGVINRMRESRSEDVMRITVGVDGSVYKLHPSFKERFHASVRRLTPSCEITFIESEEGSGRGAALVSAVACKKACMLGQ
T1 sequence (Q14397 whole entry, looked up): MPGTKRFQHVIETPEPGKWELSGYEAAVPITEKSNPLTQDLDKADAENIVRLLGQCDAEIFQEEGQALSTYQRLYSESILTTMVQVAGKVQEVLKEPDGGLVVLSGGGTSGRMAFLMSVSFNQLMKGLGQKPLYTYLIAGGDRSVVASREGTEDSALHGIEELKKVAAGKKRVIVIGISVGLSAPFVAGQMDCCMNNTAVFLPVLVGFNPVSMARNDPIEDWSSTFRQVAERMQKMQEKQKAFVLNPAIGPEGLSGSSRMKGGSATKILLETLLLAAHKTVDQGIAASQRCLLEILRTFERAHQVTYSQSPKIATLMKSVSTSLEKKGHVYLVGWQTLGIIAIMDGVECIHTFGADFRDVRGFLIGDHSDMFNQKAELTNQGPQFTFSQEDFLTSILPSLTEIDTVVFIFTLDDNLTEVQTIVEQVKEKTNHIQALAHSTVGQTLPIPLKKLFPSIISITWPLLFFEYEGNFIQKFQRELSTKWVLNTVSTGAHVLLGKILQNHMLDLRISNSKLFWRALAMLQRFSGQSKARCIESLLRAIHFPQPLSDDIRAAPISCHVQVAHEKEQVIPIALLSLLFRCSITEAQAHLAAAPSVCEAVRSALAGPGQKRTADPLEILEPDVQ

Consider `O=[N+]([O-])c1ccc(CSc2ncnc3c2ncn3[C@@H]2O[C@H](CO)[C@@H](O)[C@H]2O)cc1`, for which the Potency result in assay [1], in assay [2], in assay [4], in [5] and in assay [6] was “inactive” throughout. Besides, in assay [3], the result was inactive.
As to `CCCCCCCCCCCCCCCCCC(=O)NCC(COP(=O)([O-])OCC[N+](C)(C)C)OCC` (configuration not stated), the Potency result in assay [1], in [2], in assay [4], in [5] and in [6] was “inactive” in each case. For the same molecule, the outcome in [3] was inactive. The max response in assay [7] was 4.32% (inactive).
As for `O=C1/C(=C/c2ccsc2)CC/C1=C\c1cccs1`, the Potency entry in [1], in assay [4], in assay [5] and in assay [6] was “inactive” each time. For the same molecule, in assay [2], the Potency is 18.4 µM (active). Further, in assay [3], the outcome was inactive. In addition, the max response in assay [7] was 30.3% (inactive).
In the case of `NC(=S)NCCC[C@H](N)C(=O)O`, the Potency entry in [1], in [2], in assay [4], in assay [5] and in assay [6] was “inactive” each time. Besides, the outcome in assay [3] was inactive. In addition, the max response in assay [7] is 29.7% (inactive).
In the case of `CNc1ncnc2c1ncn2[C@@H]1O[C@H](CO)[C@@H](O)[C@H]1O`, the Potency result in assay [1], in assay [2], in assay [4], in assay [5] and in assay [6] was “inactive” throughout. Further, in [3], the result was inactive. Moreover, in [7], the max response was 31.8% (inactive).
`C=CC(C)=C[C@@]1(C)SC(=O)C(C)=C1O`: the Potency entry in assay [1], in [2], in assay [4], in assay [5] and in assay [6] was “inactive” each time. For the same molecule, the result in assay [3] was inactive. The max response in [7] was 15.5% (inactive). This molecule returned a remaining parasite growth % (stronger effect = lower value) in [8] of 98%. The same molecule showed an activity, percent of control in assay [9] of 98.3%. In assay [10], this molecule had a remaining proliferation (% of control), lower = more inhibition of 92.5%. The molecule further came in with a parasite growth, % of DMSO control in [11] of 98.9%. Also, the parasite growth remaining, % of DMSO control (lower = more inhibition) in assay [12] came out at 108%. Further, in assay [13], the parasite growth, % of control (lower = inhibition) came out at 151%. Also, the growth, % of control in assay [14] was found to be 77.3%.
As for `CO/S(=N\S(=O)(=O)c1ccc(Cl)cc1)c1ccc([N+](=O)[O-])cc1` (configuration not stated), the Potency result in assay [1], in [2], in assay [4] and in [6] was “inactive” each time. The result in [3] was inactive. Besides, in assay [7], the max response was 19.6% (inactive).
For `C[N+]1(C)CCC(OC(=O)C(c2ccccc2)c2ccccc2)CC1`, the Potency entry in [1], in assay [2], in assay [4], in assay [5] and in assay [6] was “inactive” throughout. The result in assay [3] was inactive.
With `N#C/C(=C\c1c[nH]c2ccccc12)C(=O)c1ccc(O)c(O)c1`, the Potency result in [1], in assay [2], in assay [4], in assay [5] and in assay [6] was “inactive” each time. Further, the outcome in [3] was inactive. Also, in assay [7], the max response was -1.71% (inactive).
Turning to `N#C/C(=C\c1ccc(O)c(O)c1)C(=O)NCCCc1ccccc1`, the Potency result in assay [1], in [2], in assay [4], in assay [5] and in [6] was “inactive” each time. In addition, the outcome in assay [3] was inactive. The max response in assay [7] was 8.54% (inactive).
As to `O=P(O)(O)C(Cl)(Cl)P(=O)(O)O`, the Potency result in assay [1], in assay [2], in assay [4], in assay [5] and in [6] was “inactive” each time. Also, in assay [3], the result was inactive.
Take `O=Nc1ccc2oc(=O)ccc2c1`: the Potency result in assay [1], in assay [2], in [4], in assay [5] and in [6] was “inactive” throughout. The result in [3] was inactive. For the same molecule, the Potency in [7] is 1.78 µM (active).
